CYP2C9 inhib = inhibitors of human CYP2C9 | AID 777 | hit rate 20% among 96,000 | inhibition, % at 5 µM | CYP2C9 Supersomes, luciferin-H conversion, luminescence;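 active means blocking of liver enzyme CYP2C9 beyond about 50% at 5 µM, limit read from the data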
Target sequence (P11712 whole entry, looked up): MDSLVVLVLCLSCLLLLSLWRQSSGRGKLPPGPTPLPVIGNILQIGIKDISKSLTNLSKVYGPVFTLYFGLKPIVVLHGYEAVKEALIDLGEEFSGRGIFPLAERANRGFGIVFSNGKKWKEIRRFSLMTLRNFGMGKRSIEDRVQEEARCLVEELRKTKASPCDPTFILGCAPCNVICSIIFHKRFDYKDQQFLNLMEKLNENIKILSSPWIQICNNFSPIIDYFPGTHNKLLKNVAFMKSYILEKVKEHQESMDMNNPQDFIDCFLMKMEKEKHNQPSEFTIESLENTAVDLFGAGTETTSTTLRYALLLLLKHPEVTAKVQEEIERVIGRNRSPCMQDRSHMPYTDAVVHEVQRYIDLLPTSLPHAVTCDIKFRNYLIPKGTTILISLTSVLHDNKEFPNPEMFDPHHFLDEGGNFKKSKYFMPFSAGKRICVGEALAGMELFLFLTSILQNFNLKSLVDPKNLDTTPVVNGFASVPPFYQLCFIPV
CYP2C19 inhib = inhibitors of human CYP2C19. P33261. CYP2C19 Supersomes, luciferin-H EGE luminescence, 30 min. inhibition, % at 5 µM. hit rate 21% among 96,000. AID 778;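 active means CYP2C19 inhibition above a set limit at 5 µM in the primary screen, cut at about 50% in these data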
CYP2C9 activ = activators of human CYP2C9; recombinant CYP2C9, luciferin-H conversion, luminescence; hits give high values; factor 1 = untreated enzyme, 0 = blocked; AID 1024; hit rate 1.4% among 96,000; P11712; activation factor at 5 µM;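 active means activation factor of 2 or more for CYP2C9 at a 5 µM dose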
PostGolgi yeast = growth inhibition of a yeast mutant, post-Golgi transport screen; inhibition, % at 10 µM; AID 739; hit rate 0.9% among 98,000; post-Golgi transport phenotypic cell assay;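 further: yeast cells grown in 1536-well plates; yeast grown about 18 h at 30C before absorbance read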
CYP2C19 activ = cytochrome P450 2C19 (human) activation; recombinant CYP2C19, luciferin-H EGE luminescence; hits give high values; 0 = fully inhibited enzyme, 1 = untreated enzyme; 96,000 tested, under 10 active; activation factor at 5 µM; AID 1025; P33261;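 active means activation factor of at least 2 at 5 µM in the primary screen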
PostGolgi ctrl = yeast control strain growth, post-Golgi counter-screen; efflux-deficient yeast background strain, growth absorbance A615, 16 h; inhibition, % at 10 µM; hit rate 5% among 98,000; AID 738
A number is an active result; n = inactive; x = not tested or not shown. This is a sample that favours compounds with a hit; in the whole collection about 32% have one here. Unless noted, no stated cut-off is given here; in the data, active means inhibition above about 30%; inactive means the rest.

SMILES	CYP2C9 inhib	CYP2C19 inhib	CYP2C9 activ	PostGolgi yeast	CYP2C19 activ	PostGolgi ctrl
Cc1cc(=O)n2[nH]c(SCc3ccccc3)nc2n1	n	n	n	n	n	n
Cc1ccc(C)c(NC(NC(=O)c2cccnc2)C(Cl)(Cl)Cl)c1 (configuration not stated)	n	n	n	n	n	n
CCc1cccc(CC)c1N(COC)C(=O)Cn1ccccc1=N	n	n	n	n	n	n
CNC(=O)c1sccc1S(=O)(=O)Cc1c(Cl)cccc1Cl	54	87	n	n	n	n
O=C(Nc1cccc(-c2nc3ncccc3o2)c1)c1cc2ccccc2o1	89	n	n	n	n	35
CCn1c(N2CCN(C(=S)NCCc3ccccc3)CC2)nc2ccccc21	n	56	n	n	n	31
CCn1c(SCC(=O)Nc2nc3ccccc3s2)nc2c(c1=O)SC(C)C2 (configuration not stated)	98	97	n	n	n	51
O=C(NCc1ccc(Cl)cc1Cl)c1ccccn1	n	99	n	n	n	n
COc1ccc(C(NC(N)=O)c2ccccc2)cc1 (configuration not stated)	n	n	n	n	n	n
CCCCCCn1c(C)nc2c(c1=O)c1nc3ccccc3nc1n2/N=C/c1ccco1	74	n	n	n	n	n
CCOC(=O)c1cnn(-c2c(Cc3ccccc3)c(C)nc3c(-c4ccccc4)c(C)nn23)c1N	n	n	n	n	n	n
Fc1cccc(Cl)c1CNC(c1ccccc1)c1ccccc1	n	n	n	n	n	n
Cc1ccc2c(c1)N(CCC(=O)NCc1ccco1)C(=O)CO2	n	n	n	n	n	n
COc1ccc(CNC(=S)Nc2cc(C)ccc2C)cc1	n	98	n	n	n	n
Cc1c(C(=O)N2CCOCC2)[nH]c2c1C(=O)CC(c1ccc(Cl)cc1)C2 (configuration not stated)	66	n	n	n	n	n
COc1ccc(CNC(=S)Nc2ccccc2C)cc1	n	98	n	n	n	n
CCc1c(C)sc(NC(=O)C2CCCCC2C(=O)O)c1C(N)=O (configuration not stated)	n	n	n	n	n	n
CCCc1cc(C(=O)Nc2cc(C)nn2-c2ccccc2)no1	n	n	n	n	n	n
COc1cc(CC(=O)Nc2nccs2)cc(OC)c1OC	n	79.8	n	n	n	n
Cc1cccc(NC(=O)C2CCCN(S(=O)(=O)c3cccc4cccnc34)C2)c1 (configuration not stated)	n	81	n	n	n	n
COC(=O)c1cc(CSc2nc3ccccc3[nH]2)oc1C	86.9	98.1	n	n	n	n
COc1cccc(NS(=O)(=O)c2cc(C)sc2C)c1	x	x	x	n	x	n
CN(C)CCN(Cc1ccccc1)c1ccnc(N(C)C)c1C#N	n	n	n	n	n	n
O=C(c1ccco1)N1CCN(c2nc3ccccc3c(=O)n2-c2ccccc2)CC1	67.1	n	n	n	n	n
O=C(CSc1nnc(C2CC2)n1-c1ccccc1)Nc1ccc(N2CCOCC2)cc1	n	n	n	n	n	n
SMILES	CYP2C9 inhib	CYP2C19 inhib	CYP2C9 activ	PostGolgi yeast	CYP2C19 activ	PostGolgi ctrl
O=S(=O)(NCc1cc(-c2ccc(Cl)cc2)no1)c1ccccc1	n	n	n	n	n	n
CC(C)(C)c1cc(CN2CCOCC2)c(C(=O)O)o1	n	n	n	n	n	n
COc1cc(N)c(Cl)cc1NC(=O)c1ccccc1	n	n	n	n	n	39
Cc1ccc2c(c1)N(CCC(=O)NCc1ccccn1)C(=O)CO2	n	55	n	n	n	n
CCOC(=O)C1CCCN(c2cc(=O)n(Cc3ccc(F)cc3)c(=O)[nH]2)C1 (configuration not stated)	n	n	n	x	n	x
O=C(Nc1ccc(Cl)cc1Cl)c1n[nH]c(Cn2cncn2)n1	51	53	n	n	n	n
Cc1ccc(CSc2nnc(-c3ccccc3N)c(=O)[nH]2)cc1	92	n	n	n	n	n
CC(C)[C@H](NC(=O)Nc1ccc(Oc2ccccc2)cc1)C(=O)O	n	n	n	n	n	n
Cn1c2c(c(=O)n(C)c1=O)CN(CCN1CCNCC1)CN2	n	n	n	n	n	n
CCN(CC)C(=O)C1CCN(S(=O)(=O)c2cccc3nonc23)CC1	n	65.4	n	n	n	n
CC(=O)NC(CCS(C)(=O)=O)C(=O)Nc1ccc(Oc2ccccc2)cc1 (configuration not stated)	x	x	x	n	x	n
Cn1cnc2cc(OC(=O)c3ccccc3)ccc21	n	n	n	n	n	n
NC(=O)c1cccn1Cc1ccccc1Cl	n	n	n	n	n	n
COc1ccc(S(=O)(=O)N2CCC[C@H]2C(=O)NC2=NCCS2)cc1	n	n	n	n	n	n
Cc1ccc(CNC(=O)CN(C)S(=O)(=O)c2cccc3nsnc23)cc1	n	59	n	n	n	n
CC(C)C12CN3CC(C(C)C)(CN(C1)C3c1ccc3c(c1)OCO3)C2=O (configuration not stated)	75	92	n	n	n	n
CCOc1ccc(C(=O)N2CCC(C(=O)c3ccc4c(c3)OCCO4)CC2)cc1	55	85	n	n	n	n
O=C(O)c1ccc(Cl)c(S(=O)(=O)NCC2CCCO2)c1 (configuration not stated)	n	n	n	n	n	n
Cc1ccc(C2CC(=O)NC(SCc3ccccc3)=C2C#N)o1 (configuration not stated)	52.7	n	n	n	n	n
Cn1c(Cn2nnc3ccccc32)nnc1SCC(=O)N1c2ccccc2Sc2ccccc21	51.5	n	n	n	n	n
FC(F)(F)c1cccc(N2CCN(CC3CC=CCC3)CC2)c1 (configuration not stated)	n	80	n	n	n	n
CCOC(=O)c1cnn(-c2nc(SC)nc3sc4c(c23)CCC4)c1N	n	n	n	n	n	n
Cc1ccc2[nH]c3c(c2c1)CN(C(=O)CN1CCSCC1)CC3	n	51	n	n	n	n
CNC(=O)CSc1nc2nc(C)cc(C)n2n1	n	n	n	n	n	n
Cn1c2ccccc2c(=O)n2c(=O)c3ccccc3cc12	55.8	68.0	n	n	n	n

High-throughput results deposited in PubChem by several laboratories.
